# Experimental data from PubChem BioAssay AID624133 (Broad Institute, 2012).
# The campaign covered roughly 1,600 compounds. About 1,300 (81%) were called active. No rule for the calls is given here. The set was probably picked from earlier hits. Only a sample is shown. Entries with a potency or affinity are not part of this list.
# Assay: non-specific 3'UTR reporter inhibition in Clone20-Shn3RL – cell-based, Renilla luciferase, cherry-picked, counter-screen for Shn3 inhibitor project, dose response (AID 624133);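 also: 0% = neutral control wells and -100% = positive control wells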
# Conditions: Clone20-Shn3RL cells, Renilla luciferase luminescence, 24 h; at 35 µM (top of the series) unless noted
row,SMILES,"activity change, negative = inhibition"
1,CCn1nnc2cc(C(=O)Nc3cc(Cl)ccc3C)ccc21,-11.1%
2,CCOC(=O)c1c(C)[nH]c(C(=O)COC(=O)[C@H](C)N2C(=O)C3CCCCC3C2=O)c1C (stereo not given in full),-5%
3,O=C(Nc1cccc(-c2ccc(N3CCCCC3)nn2)c1)C(F)(F)F,-50%
4,Nc1c(Br)cc2c(c1Br)C(O)c1ccccc1-2 (stereo not given),22.2%
5,CCCOc1ccc2oc(=O)c3c(c2c1)CCCN3C(=O)CN1CCN(c2ncccn2)CC1,133%
6,COc1ccc(CN(C(=O)CSc2nnc(-c3ccc(F)cc3)o2)c2ccc(F)cc2)cc1,16.7%
7,CSc1cccc(NS(=O)(=O)c2ccc3c(c2)CCN3C(C)=O)c1,400%
8,COc1cc(SC)ccc1C(=O)Nc1nc2ccccc2[nH]1,-90%
9,Cc1cccc(CSc2cccc3cccnc23)c1,49.1%
10,O=C(NCc1ccccc1C(F)(F)F)c1cccc2c1C(=O)c1ccc(N3CCC(N4CCCCC4)CC3)cc1S2(=O)=O,-33.6%
11,CC(C)n1c(/C=C/[C@@H](O)C[C@@H](O)CC(=O)O)c(-c2ccc(F)cc2)c2ccccc21,-100%
12,O=c1cc(-c2ccc(O)cc2)oc2ccc3ccccc3c12,91.7%
13,Cn1cc([N+](=O)[O-])c(C(=O)Nc2sc3c(c2C#N)CCC3)n1,-10.8%
14,O=C(COC(=O)/C=C/c1ccc(OC(F)F)cc1)Nc1ccc2[nH]c(=O)[nH]c2c1,-21.3%
15,O=C(Nc1nc2cc3c(cc2s1)OCCO3)C1=COCCO1,45.8%
16,Cc1cccc(-c2noc(CN(C(=O)C(c3ccccc3)c3ccccc3)C(C)C)n2)c1,-29.9%
17,CC1=NOC(=O)/C1=C\c1ccc(-c2ccccc2Br)o1,35.7%
18,COc1ccc(NS(=O)(=O)c2ccc3ccccc3c2)c2ncccc12,293%
19,Cc1nc2scc(C)n2c(=O)c1S(=O)(=O)Nc1ccc(N2CCOCC2)c(Cl)c1,62.5%
20,Nc1nnc(SCC(=O)Nc2ccc(N3CCOCC3)cc2)s1,45.8%
21,CCOc1cc(/C=C2\C(=O)ON=C2C)ccc1OCc1ccccc1,-100%
22,O=C(Nc1ccc(Cl)cc1)Nc1ccc(N2CCCC2)c(S(=O)(=O)Nc2ccccc2Cl)c1,-17.1% [at 16 µM]
23,COc1ccc(CNC(=O)C(c2ccc(C)cc2)N(Cc2cccs2)C(=O)c2ccc3c(c2)OCCO3)cc1 (stereo not given),50%
24,COc1ccc(CCNC(=O)CCC(=O)N2CCOc3ccc(Cl)cc32)cc1OC,-107%

row,SMILES,"activity change, negative = inhibition"
1,CCc1ccc(OCCNc2cc(N3CCNC(C)C3)ccc2[N+](=O)[O-])cc1 (stereo not given),-83.3%
2,O=S(=O)(c1ccc(Cl)cc1)n1ccc2cccnc21,6.94%
3,Cc1ccc(C)c(S(=O)(=O)Nc2ccc(-n3cnnn3)cc2)c1,276%
4,COc1ccc(C(=O)OCC(=O)Nc2ccc3[nH]c(=O)[nH]c3c2)cc1,62.5%
5,Cc1ccccc1NC(=O)CSc1nc2ccccc2c(=O)n1C,10%
6,COc1ccc(N2C(=O)C(CC(=O)Nc3ccccc3)N(Cc3ccc(OC)c(OC)c3)C2=O)cc1 (stereo not given),84.7%
7,CCCCC[C@H]1CN(Cc2ccc(OC)cc2)C(=O)[C@@H]1CC(=O)NCc1ccccc1,196%
8,COCCn1c(C)cc(C2=NNC(=NC3CC3)SC2)c1C,10%
9,Cc1ccc(S(=O)(=O)Nc2cccc3ncccc23)s1,-66.7%
10,COc1ccc(NS(=O)(=O)c2ccc(OC)c(N(C)S(=O)(=O)c3ccc(Cl)cc3)c2)cc1,-58.3%
11,Cc1nc(SCC(=O)Nc2nc3ccccc3s2)c(C#N)c(C)c1C,-8.33%
12,Cc1ccc(NC(=O)c2cc3ccccc3oc2=O)cc1S(=O)(=O)N(C)C,45.2%
13,Cc1cccc(C)c1NC(=O)CN(C)C(=O)c1cc(S(=O)(=O)N(C)C)ccc1N1CCCC1,41.7%
14,Cc1nc2ncnn2c(C)c1Cc1cccc(F)c1,25%
15,Cn1cc(CN(CCO)Cc2cccs2)c(-c2cccc(Cl)c2)n1,16.7%
16,COc1ccc(C(=O)Cn2c(C(=O)/C=C/c3ccccc3)nc3ccccc32)cc1,170%
17,COc1ccc(OCc2cccc(C(=O)O)c2)cc1,107%
18,O=C(O)c1cccc(COc2ccccc2Cl)c1,-10%
19,Oc1c(C(c2cccs2)N2CCC3(CC2)OCCO3)sc2ncnn12 (stereo not given),151%
20,CCN1C(=O)[C@H]2[C@@H](c3ccc(-c4ccc(OC)cc4)cc3)N3CCC[C@@]3(C(=O)OC)[C@H]2C1=O,-39.3%
21,COC(=O)[C@@]12CCCN1[C@H](c1ccc(-c3ccc(OC)cc3)cc1)[C@@H]1C(=O)N(C)C(=O)[C@@H]12,47.2%
22,CCCCN1CC(COCc2ccccc2)Oc2cccc(Oc3ccc(C)cc3)c2S1(=O)=O (stereo not given),130%
23,CCCCN1CC(COCc2ccccc2)Oc2cccc(Oc3cc(C)c(C)c(C)c3)c2S1(=O)=O (stereo not given),300%
24,COC(=O)c1ccccc1NC(=S)N(Cc1ccc2c(c1)OCO2)Cc1cc2cc(OC)ccc2[nH]c1=O,200%

row,SMILES,"activity change, negative = inhibition"
1,O=C1S/C(=C\c2ccc(N3CCOCC3)o2)C(=O)N1Cc1c(F)cccc1Cl,400%
2,Cc1cc(C)n(-c2cc(-n3nc(C)cc3C)ncn2)n1,2.38%
3,C[C@@H]1CN([C@H](C)CO)C(=O)c2cc(Br)cnc2O[C@H]1CN(C)C(=O)Cc1ccncc1,83.3%
4,CN1OC[C@@H]2CN[C@H](c3ccc(-c4cc5ccccc5o4)cc3)C[C@@H]21,-25%
5,CN(CC(=O)Nc1cc(S(=O)(=O)N2CCCC2)ccc1Cl)Cc1ccc2c(c1)OCO2,87.5%
6,CC(C)(C)OC(=O)NCc1ccc(CNC(=O)c2nc[nH]c2C(=O)NCc2ccc(CNC(=O)OC(C)(C)C)cc2)cc1,208%
7,Cc1ccc(-n2cc(CNCCCn3ccnc3C)c(-c3ccc(F)cc3)n2)cc1,-91.7%
8,COC(=O)c1cn(NC(=O)c2cc([N+](=O)[O-])ccc2F)c(=O)c2ccccc12,354%
9,CC(C)c1ccc(Oc2cccc3c2S(=O)(=O)N(C2CCCC2)CC(COCc2ccccc2)O3)cc1 (stereo not given),273%
10,Cn1cccc1Cc1nnc(SCC(=O)NCCc2ccccc2)n1-c1ccc(F)cc1,275%
11,CCN(CC)S(=O)(=O)c1ccc(N(C)Cc2cccc(OC)c2OC)nc1,-40%
12,CCOC(=O)c1ccc(NC(=O)c2nc[nH]c2C(=O)NCCNC(=O)c2[nH]cnc2C(=O)Nc2ccc(C(=O)OCC)cc2)cc1,47.9%
13,COc1ccccc1N1CCN(c2ncc(C(=O)N3CCN(c4cccc(Cl)c4)CC3)c3ccccc23)CC1,66.7%
14,Cc1cccc2c(C(=O)N3CCN(c4ccccn4)CC3)cc(-c3cccc(Br)c3)nc12,-100%
15,CCOc1cc(C)c(S(=O)(=O)Nc2ccc3cn[nH]c3c2)cc1C,0%
16,Cc1ccc(NC(=O)C2CCCN(S(=O)(=O)c3c(C)noc3C)C2)cc1 (stereo not given),-19.4%
17,COc1ccc(C(=O)NCCN(C)C)c2nc3ccccc3cc12,66.5%
18,COc1ccccc1/C=C1\CCCC2=C1Nc1nnnn1C2c1ccccc1OC (stereo not given),-110%
19,CCn1c(C)cc(C(=O)COC(=O)c2ccccc2[N+](=O)[O-])c1C,-13.6%
20,COc1ccc(-c2nsc3c(N4CCCCC4C)ncnc23)cc1 (stereo not given),-16.7%
21,O=C(CN1C(=O)C2CCCCC2C1=O)NC1CCCc2ccccc21 (stereo not given),-10%
22,C[C@@H]1CCCCO[C@H](CN(C)Cc2ccccc2)[C@@H](C)CN([C@H](C)CO)C(=O)c2cc(NC(=O)c3ccccc3)ccc2O1,33.3%
23,C[C@@H]1CN([C@@H](C)CO)C(=O)c2cc(NC(=O)Nc3ccc(F)cc3)ccc2O[C@@H]1CN(C)Cc1ccc(Oc2ccccc2)cc1,-20.8%
24,CN(Cc1ccccc1)C(=O)c1cccc(NC(=O)Cc2ccc([N+](=O)[O-])cc2)c1,230%

row,SMILES,"activity change, negative = inhibition"
1,COc1ccc2c(CC(=O)OCC(=O)N(C)c3c(N)n(Cc4ccccc4)c(=O)[nH]c3=O)coc2c1,-12.5%
2,CC(Oc1ccc(F)cc1)C(=O)N(CCC1=CCCCC1)c1c(N)n(Cc2ccccc2)c(=O)[nH]c1=O (stereo not given),-25%
3,COc1ccc(CN2CCC(C(=O)Nc3ccc(Oc4cccnc4)cc3)CC2)c(C)c1C,-75%
4,CC(C)(C)C(=O)Nc1cc(S(=O)(=O)N2CCCCC2)ccc1N1CCCCC1,50%
5,COc1cccc(-c2nc(NC3CCCC3)c3ccccc3n2)c1O,-22.7%
6,COc1ccc(-n2ncc3c(N4CCCCC4)ncnc32)cc1,-75%
7,CCn1cc(CNCc2cn(-c3ccccc3C)nc2-c2ccc(OC)c(F)c2)cn1,150%
8,Cc1ccc(C(=O)Nc2cnc3ccccc3c2)cc1,90%
9,CC(=O)c1cccc(NS(=O)(=O)c2ccc(-c3cnc(C4CC4)o3)cc2)c1,8.33%
10,Cc1cccc(NS(=O)(=O)c2ccc(C3CCCCC3)cc2)c1,0%
11,CCOC(=O)c1[nH]c(C)c(/C(O)=C2\C(=O)C(=O)N(CCCN3CCOCC3)C2c2cccs2)c1C (stereo not given),70%
12,O=C(CSc1nnc(Nc2ccccc2)s1)NC1CCS(=O)(=O)C1 (stereo not given),20.8%
13,CCOC(=O)c1cn(CC(=O)Nc2cccc(Cl)c2C)nn1,16.7%
14,CCOC(=O)Cn1c(S(=O)(=O)Cc2ccccc2Cl)nc(-c2ccccc2)c1-c1ccccc1,110%
15,CC1(C)CC(=O)c2c(nc(SCC(=O)Nc3nsc(-c4ccccc4)n3)c(C#N)c2-c2ccccc2)C1,16.7%
16,Cc1cccc(C(=O)Nc2ccc(C(=O)/C=C/c3ccncc3)cc2)c1,-100%
17,CCCCN1CC(COCc2ccccc2)Oc2cccc(Oc3ccc(C(C)C)cc3)c2S1(=O)=O (stereo not given),37.5%
18,OCCNc1nc(Nc2ccc(Cl)cc2)nc(N2CCCC2)n1,-11.7%
19,OCCCNc1nccc(-c2cc(Nc3cccc(Cl)c3)ncn2)n1,-50%
20,Cc1cc(O)c(C(C)C)cc1C1(c2cc(C(C)C)c(O)cc2C)OC(=O)c2ccccc21,0%
21,O=C(NCCc1ccccc1)c1ccc2c(c1)OCCCO2,22.2%
22,Cc1ccccc1C(=O)N1CCN(c2ccc(NC(=O)c3ccc4c(c3)OCCO4)cc2)CC1,-103%
23,Cc1onc(-c2c(Cl)cccc2Cl)c1C(=O)N[C@@H]1C(=O)N2[C@@H]1SC(C)(C)[C@@H]2C(=O)O,25%
